From PubChem BioAssay (NCATS)
Records with an inconclusive call do not appear. Active and inactive are the calls of the source. The call rests on the fitted dose curve; in most records, active means well fitted curve in the direction sought with a large enough effect; inconclusive means small, poorly fitted or top-dose-only effect, or another doubt; inactive means no such curve, though single readings can be large; an effect the other way counts as inactive or inconclusive.

Key:
HaCat [1] = test: Cytotoxic Profiling of Annotated Libraries Using Quantitative High-Throughput Screening (AID 1296008); conditions: Five cell lines viability, CellTiter-Glo ATP luminescence, 48-72 h; max response: stronger effect = lower value; further: nearly all actives have a fitted effect of over 60% in size; further: potency means the concentration at half of the fitted maximal effect; on max response: on the % scale 0 is the no-effect control and ±100 the full control effect
Procedure, shortened: (§1)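 Compounds were pin-transferred onto cells and incubated 48 or 72 hr at 37 degree Celsius, 95% humidity. CellTiter-Glo was added, plates sat 10 min at room temperature, then ATP-coupled luminescence was imaged as the viability read-out.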

KB-3-1 = test: as above; conditions: Five cell lines viability, CellTiter-Glo ATP luminescence, 48-72 h; max response: stronger effect = lower value
Procedure, shortened: as §1

NIH3T3 [2] = test: as above; conditions: Five cell lines viability, CellTiter-Glo ATP luminescence, 48-72 h; max response: stronger effect = lower value
Procedure, shortened: as §1

NIH3T3 [3] = test: qHTS assay to identify novel small-molecules to repurpose for Merkel cell carcinoma treatment (AID 1296009); conditions: MCC and control cell lines, CellTiter-Glo viability, 72 h; series mostly up to 44.8 µM; further: nearly all actives have a fitted effect of over 60% in size
Procedure, shortened: (§2)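 qHTS format: cells treated with library compounds in DMSO across 8 (NPC) or 11 (MIPE) concentrations. Readout after 72 hr at 37 degree celsius was CellTiter-Glo luminescence.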

C33A = test: Primary qHTS to identify gynecologic anti-cancer compounds using libraries of approved drugs and bioactive compounds (AID 1345084); conditions: Gynecologic cancer cell panel viability, ATPlite luminescence, 48 h; series mostly up to 57.5 µM; further: on the % scale 0 is the no-effect control and ±100 the full control effect; nearly all actives have a fitted effect of over 55% in size
Procedure, shortened: (§3)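 Measured: luminescence after ATPlite addition (15 min, RT). Exposure: 48 h, 37 C, 5% CO2.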

CASKI = test: as above; conditions: Gynecologic cancer cell panel viability, ATPlite luminescence, 48 h; series mostly up to 57.5 µM
Procedure, shortened: as §3

Es-2 = test: as above; conditions: Gynecologic cancer cell panel viability, ATPlite luminescence, 48 h; series mostly up to 57.5 µM
Procedure, shortened: as §3

Hek293T = test: as above; conditions: Gynecologic cancer cell panel viability, ATPlite luminescence, 48 h, control line for the selectivity index; series mostly up to 57.5 µM
Procedure, shortened: as §3

JEG-3 = test: as above; conditions: Gynecologic cancer cell panel viability, ATPlite luminescence, 48 h; series mostly up to 57.5 µM
Procedure, shortened: as §3

PA-1 = test: as above; conditions: Gynecologic cancer cell panel viability, ATPlite luminescence, 48 h; series mostly up to 57.5 µM
Procedure, shortened: as §3

SKOV3 = test: as above; conditions: Gynecologic cancer cell panel viability, ATPlite luminescence, 48 h; series mostly up to 57.5 µM
Procedure, shortened: as §3

HACAT [4] = test: qHTS assay to identify novel small-molecules to repurpose for Merkel cell carcinoma treatment (AID 1296009); conditions: MCC and control cell lines, CellTiter-Glo viability, 72 h; at 44.8 µM (top of the series) unless noted; further: nearly all actives have a fitted effect of over 60% in size
Procedure, shortened: as §2

CAOV3 = test: Primary qHTS to identify gynecologic anti-cancer compounds using libraries of approved drugs and bioactive compounds (AID 1345084); conditions: Gynecologic cancer cell panel viability, ATPlite luminescence, 48 h; series mostly up to 57.5 µM; further: on the % scale 0 is the no-effect control and ±100 the full control effect; nearly all actives have a fitted effect of over 55% in size
Procedure, shortened: as §3

HeLa = test: as above; conditions: Gynecologic cancer cell panel viability, ATPlite luminescence, 48 h; series mostly up to 57.5 µM
Procedure, shortened: as §3

OV90 = test: as above; conditions: Gynecologic cancer cell panel viability, ATPlite luminescence, 48 h; series mostly up to 57.5 µM
Procedure, shortened: as §3

O=C1Cc2c([nH]c3ccc(Br)cc23)-c2ncccc2N1
inactive: max response (HaCat [1]) 2.65% | max response (KB-3-1) 2.04% | outcome (NIH3T3 [2]) | Potency (NIH3T3 [3]) | Potency (C33A) | Potency (CASKI) | Potency (Es-2) | Potency (Hek293T) | Potency (JEG-3) | Potency (PA-1) | Potency (SKOV3)

O=C(Nc1ccc(C(F)(F)F)cn1)N1CCN(c2ncccc2C(F)(F)F)CC1
inactive: outcome (HaCat [1]) | max response (KB-3-1) -14.9% | max response (NIH3T3 [2]) -8.79% | outcome (HACAT [4]) | Potency (C33A) | Potency (CAOV3) | Potency (CASKI) | Potency (Es-2) | Potency (HeLa) | Potency (Hek293T) | Potency (JEG-3) | Potency (OV90) | Potency (PA-1) | Potency (SKOV3)

C=C1C(=O)O[C@@H]2C=C(COC(C)=O)CC/C=C(\CO)CC[C@@H]12
inactive: outcome (HaCat [1]) | max response (KB-3-1) 7.74% | max response (NIH3T3 [2]) -6.09% | outcome (HACAT [4]) | Potency (C33A) | Potency (CASKI) | Potency (Es-2) | Potency (HeLa) | Potency (Hek293T) | Potency (JEG-3) | Potency (OV90) | Potency (PA-1) | Potency (SKOV3)

CC1(C)CC[C@]2(C(=O)O[C@@H]3O[C@H](CO)[C@@H](O)[C@H](O)[C@H]3O)CC[C@]3(C)C(=CCC4[C@@]5(C)CC[C@H](O[C@@H]6O[C@H](C(=O)O)[C@H](O)[C@H](O)[C@H]6O)C(C)(C)C5CC[C@]43C)[C@@H]2C1 (stereo not given in full)
inactive: outcome (HaCat [1]) | outcome (KB-3-1) | max response (NIH3T3 [2]) -2.05% | outcome (HACAT [4]) inactive [at 17.4 µM] | Potency (C33A) | Potency (CAOV3) | Potency (CASKI) | Potency (Es-2) | Potency (HeLa) | Potency (Hek293T) | Potency (JEG-3) | Potency (OV90) | Potency (SKOV3)

CC(=O)OC1C(O)CC2(C)C(CCC3(C)C2CC=C2C4C5(CCC(CO[C@@H]6O[C@H](CO)[C@@H](O)[C@H](O)[C@H]6O)(OC5=O)C4(C)O)C(O)CC23C)C1(C)C (stereo not given in full)
inactive: max response (HaCat [1]) -8.16% | outcome (KB-3-1) | max response (NIH3T3 [2]) 2.97% | Potency (C33A) | Potency (CAOV3) | Potency (CASKI) | Potency (Es-2) | Potency (HeLa) | Potency (Hek293T) | Potency (JEG-3) | Potency (OV90) | Potency (PA-1) | Potency (SKOV3)

CC(=O)O[C@@H]1C2=C(O)C(=O)[C@](C)(OC(C)=O)C(=O)C2=CO[C@@]12O[C@@H](C)CC[C@H]2OC(C)=O
inactive: outcome (HaCat [1]) | outcome (KB-3-1) | max response (NIH3T3 [2]) -10.7% | outcome (HACAT [4]) inactive [at 17.4 µM] | Potency (C33A) | Potency (CASKI) | Potency (Es-2) | Potency (HeLa) | Potency (Hek293T) | Potency (JEG-3) | Potency (OV90) | Potency (PA-1) | Potency (SKOV3)

COc1cc(C#N)ccc1S(=O)(=O)Nc1ccc2c(c1)cc(C)c(=O)n2C
inactive: max response (HaCat [1]) -9.16% | max response (KB-3-1) -22.2% | max response (NIH3T3 [2]) -0.625% | Potency (C33A) | Potency (CAOV3) | Potency (CASKI) | Potency (Es-2) | Potency (HeLa) | Potency (Hek293T) | Potency (JEG-3) | Potency (OV90) | Potency (PA-1)

CN1CCN(S(=O)(=O)c2ccc(-c3cnc(N)c(C(=O)Nc4cccnc4)n3)cc2)CC1
inactive: max response (HaCat [1]) -21.1% | max response (KB-3-1) 3.5% | Potency (C33A) | Potency (CAOV3) | Potency (CASKI) | Potency (Es-2) | Potency (HeLa) | Potency (Hek293T) | Potency (OV90)
active: Potency (NIH3T3 [2]) 632 nM

Nc1nc(OCc2cc(Br)cs2)c2[nH]cnc2n1
inactive: max response (HaCat [1]) -1.07% | outcome (KB-3-1) | max response (NIH3T3 [2]) 2.13% | Potency (C33A) | Potency (CAOV3) | Potency (CASKI) | Potency (Es-2) | Potency (HeLa) | Potency (Hek293T) | Potency (JEG-3) | Potency (OV90) | Potency (PA-1) | Potency (SKOV3)

Cc1cc2sc(NC(=O)Cc3ccccc3)nc2cc1Cl
inactive: max response (HaCat [1]) -26.8% | max response (KB-3-1) 3.53% | max response (NIH3T3 [2]) 0.0198% | Potency (C33A) | Potency (CAOV3) | Potency (CASKI) | Potency (Es-2) | Potency (HeLa) | Potency (Hek293T) | Potency (JEG-3) | Potency (OV90) | Potency (PA-1) | Potency (SKOV3)

CCOC(=O)C1(CCOc2ccccc2)CCN(Cc2ccc(O)c(Cl)c2)CC1
inactive: max response (HaCat [1]) 0.37% | max response (KB-3-1) -15.3% | max response (NIH3T3 [2]) -16.4% | Potency (C33A) | Potency (CAOV3) | Potency (CASKI) | Potency (Es-2) | Potency (HeLa) | Potency (Hek293T) | Potency (JEG-3) | Potency (OV90) | Potency (PA-1)

O=c1cc(N2CCN(c3cccc(C(F)(F)F)c3)CC2)[nH]c(=O)n1C1CCCCC1
inactive: max response (HaCat [1]) -21.7% | outcome (KB-3-1) | max response (NIH3T3 [2]) -29.2% | Potency (C33A) | Potency (CAOV3) | Potency (CASKI) | Potency (Es-2) | Potency (HeLa) | Potency (Hek293T) | Potency (JEG-3) | Potency (OV90) | Potency (PA-1) | Potency (SKOV3)

COC(=O)c1sccc1S(=O)(=O)Nc1ccc(Nc2ccccc2)cc1OC
inactive: outcome (HaCat [1]) | max response (KB-3-1) -21.5% | max response (NIH3T3 [2]) 1.31% | outcome (HACAT [4]) | Potency (C33A) | Potency (CAOV3) | Potency (CASKI) | Potency (Es-2) | Potency (HeLa) | Potency (Hek293T) | Potency (JEG-3) | Potency (OV90) | Potency (PA-1) | Potency (SKOV3)

O=C(NCc1cccs1)c1cc2nc(-c3ccco3)cc(C(F)(F)Cl)n2n1
inactive: outcome (HaCat [1]) | max response (KB-3-1) 3.07% | max response (NIH3T3 [2]) -24.5% | outcome (HACAT [4]) | Potency (C33A) | Potency (CAOV3) | Potency (CASKI) | Potency (Es-2) | Potency (HeLa) | Potency (Hek293T) | Potency (JEG-3) | Potency (OV90) | Potency (SKOV3)

CCCCOc1ccc(S(=O)(=O)n2c(C)nc3ccccc32)cc1
inactive: max response (HaCat [1]) 3.36% | max response (KB-3-1) -24.1% | max response (NIH3T3 [2]) -1.64% | Potency (C33A) | Potency (CAOV3) | Potency (CASKI) | Potency (Es-2) | Potency (HeLa) | Potency (Hek293T) | Potency (JEG-3) | Potency (OV90) | Potency (PA-1) | Potency (SKOV3)
